Several values for one entry are separate records, joined by “and”; a condition that tells them apart may be missing. Equal entries are not always repeated. Some structures have more than one record in an assay (separate samples or runs), and their calls can disagree. Activity calls are given as the source filed them. How the source made its calls: active means hit-call score of the fitted dose curve at least 0.9, where 1 is the maximum; inactive means score below 0.9.
Assays:
[1] = ATG_GRE_CIS: Attagene CIS-FACTORIAL HepG2 Assay for human Glucocorticoid Response Elements (GRE) (AID 2282947); settings: HepG2 GRE cis-reporter, Attagene multiplex mRNA; AC50: actives raise or lower the signal unless noted; outcome: actives raise or lower the signal unless noted
Outline: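 HepG2, transient cis-reporter transfection, 24 h. Reporter mRNA: RT-PCR then CE, fluorescence. Fit both directions vs DMSO.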

[2] = ATG_ISRE_CIS: Attagene CIS-FACTORIAL HepG2 Assay for human Interferon Regulatory Factor 1 (IRF1) binding to an Interferon-Stimulated Response Element (ISRE) (AID 2282948); settings: HepG2 ISRE cis-reporter (Attagene), mRNA transcription readout; actives raise or lower the signal
Outline: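 Uses HepG2 liver cells transfected with cis-regulated reporters and measures mRNA 24 h post-dosing through RT-PCR, primer-extension labelling and capillary electrophoresis, with DMSO as negative control.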

[3] = ATG_M_32_CIS: Attagene CIS-FACTORIAL HepG2 Assay for M32 Transcription Factor (Internal Marker) (AID 2282949); settings: HepG2 Attagene cis-factorial M32 reporter, mRNA; actives raise or lower the signal;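 further: background control marker of the multiplexed CIS panel rather than a real target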
Outline: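 Using DMSO as baseline, bidirectional curve fits were applied to reporter mRNA signals. These came from transiently transfected HepG2 cells exposed for 24 h, with RNA analysed by RT-PCR, FAM primer extension, HpaI digestion and CE.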

[4] = ATG_M_06_CIS: Attagene CIS-FACTORIAL HepG2 Assay for M06 Transcription Factor (Internal Marker) (AID 2282950); settings: HepG2 Attagene CIS-FACTORIAL M06 internal marker reporter; actives raise or lower the signal
Outline: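 One of many multiplexed endpoints: HepG2 reporter mRNA after 24 h dosing, detected by RT-PCR and capillary electrophoresis fluorescence; gain or loss of signal analysed against DMSO.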

[5] = molecular target: Hypoxia-inducible factor 1-alpha (Homo sapiens) (UniProt Q16665); experiment: ATG_HIF1a_CIS: Attagene CIS-FACTORIAL HepG2 Assay for human Hypoxia Inducible Factor 1 (HIF1A) (AID 2282951); settings: HepG2 Attagene cis-factorial HIF1a reporter transcription; actives raise or lower the signal
Outline: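 After 24 h chemical exposure of reporter-transfected HepG2 cells, reporter cDNA was PCR-amplified, labelled by 6-FAM primer extension (2 min 95 C, 20 s 68 C, 10 min 72 C), HpaI-cut (2 h, 37 C) and analysed by CE.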

[6] = molecular target: Heat shock factor protein 1 (Homo sapiens) (UniProt Q00613); experiment: ATG_HSE_CIS: Attagene CIS-FACTORIAL HepG2 Assay for human Heat Shock Transcription Factor 1 (HSE) (AID 2282953); settings: HepG2 HSE cis-reporter, Attagene RNA transcription; actives raise or lower the signal
Outline: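 Using HepG2 with transfected cis-driven reporter constructs, compound effects on endogenous factor activity are scored as reporter mRNA change at 24 h. Detection: RT-PCR, HpaI digestion, capillary electrophoresis; bidirectional fitting to DMSO.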

[7] = ATG_MRE_CIS: Attagene CIS-FACTORIAL HepG2 Assay for human Metal Responsive Element (MRE) (AID 2282954); settings: HepG2 MRE cis-reporter transcription, Attagene multiplex; actives raise or lower the signal
Outline: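 Readout: capillary electrophoresis of 6-FAM-labelled, HpaI-digested RT-PCR reporter products. System: HepG2 cells carrying transient multiplexed cis reporters, dosed 24 h. Analysis: bidirectional fit, DMSO baseline.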

[8] = ATG_PBREM_CIS: Attagene CIS-FACTORIAL HepG2 Assay for human Phenobarbital-responsive Enhancer Module (PBREM) (AID 2282955); settings: HepG2 PBREM cis-reporter, Attagene multiplexed transcription; actives raise or lower the signal
Outline: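 Measures endogenous factor action on a phenobarbital-responsive enhancer module. HepG2 transiently carrying cis reporters, 24 h treatment, mRNA read-out by RT-PCR plus capillary electrophoresis.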

[9] = molecular target: Paired box protein Pax-6 (Homo sapiens) (UniProt P26367); experiment: ATG_Pax6_CIS: Attagene CIS-FACTORIAL HepG2 Assay for human Paired Box 6 (PAX6) (AID 2282956); settings: HepG2 CIS-FACTORIAL PAX6 reporter transcription, RNA readout; actives raise or lower the signal
Outline: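 DMSO-referenced bidirectional fits of reporter mRNA fluorescence; HepG2 with transient cis-promoter MRTUs, 24 h post-dose, RT-PCR plus capillary electrophoresis detection.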

[10] = molecular target: Hepatocyte nuclear factor 6 (Homo sapiens) (UniProt Q9UBC0); experiment: ATG_HNF6_CIS: Attagene CIS-FACTORIAL HepG2 Assay for human Hepatocyte Nuclear Factor 6 (HNF6) (AID 2282952); settings: HepG2 Attagene cis-factorial HNF6 reporter transcription; actives raise or lower the signal
Outline: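 Twenty-four-hour chemical treatment of reporter-transfected HepG2 cells precedes RNA isolation, DNase-treated reverse transcription and PCR of reporter sequences. Labelled fragments are sized by capillary electrophoresis and fitted bidirectionally versus DMSO.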

Measured: AC50

Sequence of Heat shock factor protein 1 (Homo sapiens) (Q00613 whole entry, looked up): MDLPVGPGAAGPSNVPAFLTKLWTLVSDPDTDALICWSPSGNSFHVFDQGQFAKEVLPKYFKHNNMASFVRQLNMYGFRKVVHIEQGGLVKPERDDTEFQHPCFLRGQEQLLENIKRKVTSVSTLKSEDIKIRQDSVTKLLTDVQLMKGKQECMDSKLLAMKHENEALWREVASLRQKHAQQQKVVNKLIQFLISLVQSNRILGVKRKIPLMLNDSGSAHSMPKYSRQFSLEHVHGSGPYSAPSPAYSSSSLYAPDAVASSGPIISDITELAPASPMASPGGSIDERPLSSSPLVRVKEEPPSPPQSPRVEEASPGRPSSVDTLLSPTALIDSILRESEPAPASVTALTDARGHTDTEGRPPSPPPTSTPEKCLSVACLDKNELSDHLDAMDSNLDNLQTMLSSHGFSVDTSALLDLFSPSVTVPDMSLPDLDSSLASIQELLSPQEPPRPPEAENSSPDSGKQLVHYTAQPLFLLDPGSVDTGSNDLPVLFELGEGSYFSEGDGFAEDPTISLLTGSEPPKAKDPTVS
Sequence of Hypoxia-inducible factor 1-alpha (Homo sapiens) (Q16665 whole entry, looked up): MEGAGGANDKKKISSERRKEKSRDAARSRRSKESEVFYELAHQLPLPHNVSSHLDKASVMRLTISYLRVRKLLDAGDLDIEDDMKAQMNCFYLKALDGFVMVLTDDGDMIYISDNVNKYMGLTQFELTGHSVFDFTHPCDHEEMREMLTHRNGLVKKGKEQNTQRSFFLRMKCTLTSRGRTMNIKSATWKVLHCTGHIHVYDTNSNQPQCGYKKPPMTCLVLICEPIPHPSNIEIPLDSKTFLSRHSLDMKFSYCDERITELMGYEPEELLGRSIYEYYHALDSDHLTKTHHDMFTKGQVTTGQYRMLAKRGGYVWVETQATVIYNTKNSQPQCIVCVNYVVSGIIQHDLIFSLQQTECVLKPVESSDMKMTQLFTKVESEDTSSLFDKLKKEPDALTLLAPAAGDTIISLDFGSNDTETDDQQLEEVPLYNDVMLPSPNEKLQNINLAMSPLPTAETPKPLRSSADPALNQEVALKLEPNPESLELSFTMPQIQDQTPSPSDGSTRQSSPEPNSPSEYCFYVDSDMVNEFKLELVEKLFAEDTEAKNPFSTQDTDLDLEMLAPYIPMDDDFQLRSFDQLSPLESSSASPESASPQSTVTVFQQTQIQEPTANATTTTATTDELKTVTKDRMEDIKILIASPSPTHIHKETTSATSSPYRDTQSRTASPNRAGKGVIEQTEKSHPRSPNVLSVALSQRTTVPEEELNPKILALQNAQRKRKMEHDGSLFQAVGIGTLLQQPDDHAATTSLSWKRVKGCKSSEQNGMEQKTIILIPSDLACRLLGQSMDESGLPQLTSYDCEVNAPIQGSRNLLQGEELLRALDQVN
Sequence of Paired box protein Pax-6 (Homo sapiens) (P26367 whole entry, looked up): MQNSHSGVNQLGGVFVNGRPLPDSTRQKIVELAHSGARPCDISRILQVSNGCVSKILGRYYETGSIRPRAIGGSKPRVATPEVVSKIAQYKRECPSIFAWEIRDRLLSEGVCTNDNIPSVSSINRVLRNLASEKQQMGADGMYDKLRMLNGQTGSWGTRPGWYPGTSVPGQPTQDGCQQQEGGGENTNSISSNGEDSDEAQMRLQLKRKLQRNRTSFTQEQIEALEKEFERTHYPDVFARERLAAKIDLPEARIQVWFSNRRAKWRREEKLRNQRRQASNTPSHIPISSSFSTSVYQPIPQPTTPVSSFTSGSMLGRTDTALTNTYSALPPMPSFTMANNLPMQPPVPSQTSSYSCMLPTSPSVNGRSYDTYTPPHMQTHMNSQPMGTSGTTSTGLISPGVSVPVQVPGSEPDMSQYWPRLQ
Sequence of Hepatocyte nuclear factor 6 (Homo sapiens) (Q9UBC0 whole entry, looked up, the tested form may be a part): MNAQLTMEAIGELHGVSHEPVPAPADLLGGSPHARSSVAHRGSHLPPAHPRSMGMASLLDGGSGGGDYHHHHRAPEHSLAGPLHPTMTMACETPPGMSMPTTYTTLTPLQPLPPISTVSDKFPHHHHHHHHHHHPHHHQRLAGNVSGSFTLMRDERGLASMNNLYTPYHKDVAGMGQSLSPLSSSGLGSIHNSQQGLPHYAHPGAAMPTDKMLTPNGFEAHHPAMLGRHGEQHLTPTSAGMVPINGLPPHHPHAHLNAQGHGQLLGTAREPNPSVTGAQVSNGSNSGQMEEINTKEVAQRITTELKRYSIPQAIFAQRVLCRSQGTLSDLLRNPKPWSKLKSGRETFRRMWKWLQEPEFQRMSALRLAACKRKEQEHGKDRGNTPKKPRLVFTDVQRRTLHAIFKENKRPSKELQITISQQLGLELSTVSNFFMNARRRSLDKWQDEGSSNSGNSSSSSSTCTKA

CCc1cccc(CC)c1NC(=O)C(=O)O
not listed: [9] | [10]
inactive: all other assays above

CC1CNCC(C)O1 (configuration not stated)
not listed: [10]
inactive: all other assays above

CCOC(OCC)C(=O)c1ccccc1
not listed: [6] | [9]
inactive: all other assays above

C=CCOCC(CO)(CO)CO
not listed: [6]
inactive: all other assays above

OCC(F)(F)C(F)(F)C(F)(F)C(F)(F)C(F)(F)C(F)(F)C(F)(F)C(F)(F)C(F)(F)C(F)(F)C(F)(F)F
not listed: [7]
inactive: all other assays above

CC(C)(O)C(=O)c1ccccc1
not listed: [6]
inactive: all other assays above

C=CC(=O)OCC(CO)(COCC(COC(=O)C=C)(COC(=O)C=C)COC(=O)C=C)COC(=O)C=C
active: [2] 1.29 µM | [5] 2.92 µM | [9] 2.71 µM
not listed: [7]
inactive: all other assays above

FC(F)(F)N1C(F)(F)C(F)(F)OC(F)(F)C1(F)F
not listed: [7]
inactive: all other assays above

Oc1c(Cl)ccc(Cl)c1Cl
not listed: [9] | [10]
inactive: all other assays above

CCOC=O
not listed: [6]
inactive: all other assays above

CCCCCCCCCCCCCCC
not listed: [6]
inactive: all other assays above

OCC(CO)(CBr)CBr
not listed: [6] | [9]
inactive: all other assays above

COCN(COC)c1nc(N(COC)COC)nc(N(COC)COC)n1
not listed: [6]
inactive: all other assays above

CCOC=C(C(=O)OCC)C(=O)OCC
not listed: [6] | [7]
inactive: all other assays above

O=C1C=CC(=O)N1c1cccc(N2C(=O)C=CC2=O)c1
not listed: [7]
inactive: all other assays above

CCc1ccccc1O
not listed: [9] | [10]
inactive: all other assays above

CC(C)c1c(C(=O)Nc2ccccc2)c(-c2ccccc2)c(-c2ccc(F)cc2)n1CC[C@@H](O)C[C@@H](O)CC(=O)O
active: [5] 57.9 µM and 22.5 µM | [7] 61.4 µM and 34.3 µM | [8] 25.3 µM | [9] 94.5 µM
inactive: [1] | [2] | [3] | [4] | [6] | [8] | [9]

CCCCCCCCCCCC[N+](C)(C)CCCCCCCCCCCC
active: [2] 100 µM | [7] 4.84 µM | [8] 25.3 µM
not listed: [6]
inactive: all other assays above

CC1COCc2cc3c(cc21)C(C)(C)C(C)C3(C)C (configuration not stated)
active: [3] 163 µM | [6] 147 µM | [7] 144 µM | [9] 160 µM
not listed: [10]
inactive: all other assays above

CCCCCCc1ccc(N)cc1
active: [2] 26.9 µM
not listed: [1]
inactive: all other assays above

FC(F)(F)C(F)(F)C(F)(F)Br
not listed: [1]
inactive: all other assays above

CNNCc1ccc(C(=O)NC(C)C)cc1
not listed: [10]
inactive: all other assays above

COc1cc(OC)nc(NC(=O)NS(=O)(=O)Nc2ccccc2C(=O)N(C)C)n1
not listed: [6] | [10]
inactive: all other assays above

CC(=O)Nc1ccc(S(N)(=O)=O)cc1
not listed: [10]
inactive: all other assays above

Oc1cc2ccccc2cc1O
not listed: [7] | [10]
inactive: all other assays above

CCCCCCCCCCCCOC(=O)c1cc(O)c(O)c(O)c1
active: [2] 11.1 µM | [5] 6.75 µM | [6] 8.12 µM | [8] 21.3 µM
inactive: [1] | [3] | [4] | [9]
